{"source": "PubChem BioAssay (Tox21)", "note": "Results filed as inconclusive are left out. Unmarked numbers belong to inactive results. The source made the active and inactive calls. Unless noted, calls follow the shape of the dose curve; as a rule, active = well fitted cell-killing curve with a large enough effect in the repeat runs; inconclusive = weak or mixed curves, or effect the other way; inactive = no such curve, though single readings can be large or run the other way. % is scaled to controls: 0 for no effect and ±100 for the full control effect."}
{"biological_target": "Progesterone receptor (Homo sapiens) (UniProt P06401)", "sequence (P06401 whole entry, looked up)": "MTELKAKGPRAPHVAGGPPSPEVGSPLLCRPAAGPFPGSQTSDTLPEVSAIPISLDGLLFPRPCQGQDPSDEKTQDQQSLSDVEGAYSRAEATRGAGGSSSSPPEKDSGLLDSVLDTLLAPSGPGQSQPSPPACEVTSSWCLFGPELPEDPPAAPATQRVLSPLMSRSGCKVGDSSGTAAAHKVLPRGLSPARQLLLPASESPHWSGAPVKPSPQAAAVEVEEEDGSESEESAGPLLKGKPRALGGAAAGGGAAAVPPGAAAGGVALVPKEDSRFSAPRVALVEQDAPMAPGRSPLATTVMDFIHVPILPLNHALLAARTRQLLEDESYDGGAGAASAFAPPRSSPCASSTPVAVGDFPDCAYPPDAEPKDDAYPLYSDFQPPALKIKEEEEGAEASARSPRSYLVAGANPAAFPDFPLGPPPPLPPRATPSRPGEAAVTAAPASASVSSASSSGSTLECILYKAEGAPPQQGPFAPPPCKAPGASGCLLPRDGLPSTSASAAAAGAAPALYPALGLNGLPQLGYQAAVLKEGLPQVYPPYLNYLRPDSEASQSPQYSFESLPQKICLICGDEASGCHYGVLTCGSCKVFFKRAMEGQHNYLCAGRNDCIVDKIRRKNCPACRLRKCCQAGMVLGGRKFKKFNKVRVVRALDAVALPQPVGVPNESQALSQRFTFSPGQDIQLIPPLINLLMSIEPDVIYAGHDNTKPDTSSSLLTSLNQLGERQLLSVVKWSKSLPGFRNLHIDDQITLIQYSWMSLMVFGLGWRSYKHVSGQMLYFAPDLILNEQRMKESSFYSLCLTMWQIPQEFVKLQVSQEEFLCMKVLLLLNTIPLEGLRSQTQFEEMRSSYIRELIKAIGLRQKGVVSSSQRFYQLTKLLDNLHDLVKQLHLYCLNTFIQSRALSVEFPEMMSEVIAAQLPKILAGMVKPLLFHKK", "assay": "qHTS assay to identify small molecule antagonists of the progesterone receptor (PR) signaling pathway (AID 1346795; active = well fitted inhibition curve with a large enough effect in the signal ratio in the repeat runs, not every such curve was filed as active; the % refers to the signal ratio)", "details": "PR-UAS-bla HEK293T, beta-lactamase FRET ratio, 16 h; series mostly up to 92.4 µM; activity change, negative = inhibition: at the top concentration", "in_short": "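PR-UAS-bla HEK293T cells carrying a UAS-driven beta-lactamase reporter were plated in medium with 2% charcoal-stripped FBS and rested 6 hr at 37C. Compounds were added with 1 nM R5020 (final) for 16 hr, then FRET substrate loaded 2 hr at room temperature.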"}
{"smiles": "Cc1c(Nc2ncccc2C(=O)O)cccc1C(F)(F)F", "activity change, negative = inhibition": "-17.3% [at 42.5 µM]"}
{"smiles": "CCCCCCCCS", "activity change, negative = inhibition": "7.06%"}
{"smiles": "O=C1c2ccccc2C(=O)C1c1ccc2ccccc2n1", "activity change, negative = inhibition": "-0.869% [at 42.5 µM]"}
{"smiles": "S=c1[nH][nH]c(=S)s1", "activity change, negative = inhibition": "6.82%"}
{"smiles": "CC(C)(O)C(=O)O", "activity change, negative = inhibition": "2.25%"}
{"smiles": "CC(C(=O)O)c1ccc(/C=C2\\CCCCC2=O)cc1", "note": "(stereo unspecified)", "activity change, negative = inhibition": "10.1% [at 42.5 µM]"}
{"smiles": "Cc1c(Cl)cccc1[N+](=O)[O-]", "activity change, negative = inhibition": "15.4%"}
{"smiles": "O=C(O)c1ccc(O)c(O)c1", "activity change, negative = inhibition": "6.98%"}
{"smiles": "CC(=O)c1cccnc1", "activity change, negative = inhibition": "0.0987%"}
{"smiles": "[O-][n+]1ccc(Cl)cc1", "activity change, negative = inhibition": "13.5%"}
{"smiles": "COC(=O)C(C)(C)C", "activity change, negative = inhibition": "-3.35%"}
{"smiles": "O=C(O)c1cccc(C(=O)O)c1C(=O)O", "activity change, negative = inhibition": "-2.51%"}
{"smiles": "C[C@H](CN1CCCC1)C(=O)c1ccc(C(F)(F)F)cc1", "activity change, negative = inhibition": "-0.208% [at 42.5 µM]"}
{"smiles": "CCc1cnc(C(=O)O)c(C(=O)O)c1", "activity change, negative = inhibition": "11.6%"}
{"smiles": "O=C(NC1CCN(CCc2c[nH]c3ccccc23)CC1)c1ccccc1", "activity change, negative = inhibition": "-0.69% [at 42.5 µM]"}
{"smiles": "O=C(O)c1ccc2cc(O)ccc2c1", "activity change, negative = inhibition": "8.79%"}
{"smiles": "Nc1cccc2c(=O)[nH][nH]c(=O)c12", "activity change, negative = inhibition": "-3.92%"}
{"smiles": "CCC(CC)C(=O)O", "activity change, negative = inhibition": "10.9%"}
{"smiles": "SCCOCCOCCS", "activity change, negative = inhibition": "-1.27%"}
{"smiles": "Oc1ccc(CCNCCCCCCNCCc2ccccc2)cc1O", "activity change, negative = inhibition": "-9.94% [at 42.5 µM]"}
{"smiles": "C=CC(C)(O)CC/C=C(/C)CCC=C(C)C", "note": "(stereo unspecified)", "activity change, negative = inhibition": "1.82%"}
{"tested_on": "not listed separately", "assay": "qHTS assay to identify small molecule antagonists of the progesterone receptor (PR) signaling pathway - cell viability counter screen (AID 1346798); also: nearly all actives have a fitted effect of over 50% in size; also: potency is read from the fitted curve at half-maximal effect", "details": "PR-UAS-bla HEK293T viability, CellTiter-Glo luminescence, 16 h; series mostly up to 92.4 µM; activity change, negative = cytotoxicity: at the top concentration", "in_short": "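PR-UAS-bla HEK293T cells in medium with 2% charcoal-stripped FBS were treated with compounds plus R5020 for 16 hr at 37C. Cell viability was then read by CellTiter-Glo luminescence after 30 min at room temperature in the same wells.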"}
{"smiles": "CCn1nc(Cc2ccccc2)cc1C1CCN(C[C@H]2C[C@H](N(C)[C@@H](C(=O)O)C(C)C)C[C@@H]2c2cccc(F)c2)CC1", "activity change, negative = cytotoxicity": "-14.3%"}
{"smiles": "CO[C@@H]1COCC[C@@H]1N[C@@H]1CC[C@@](C(=O)N2CCc3ncc(C(F)(F)F)cc3C2)(C(C)C)C1", "activity change, negative = cytotoxicity": "-11.1%"}
{"smiles": "CCCCCCCCS", "activity change, negative = cytotoxicity": "9.22%"}
{"smiles": "O=C1c2ccccc2C(=O)C1c1ccc2cc(S(=O)(=O)O)cc(S(=O)(=O)O)c2n1", "Potency": "20.9 µM (active)"}
{"smiles": "Clc1cc(Cl)c2c(c1)N=C1CCCCCN1C2", "activity change, negative = cytotoxicity": "-25.6% [at 42.5 µM]"}
{"smiles": "O=C1c2ccccc2C(=O)C1c1ccc2ccccc2n1", "activity change, negative = cytotoxicity": "22.5% [at 42.5 µM]"}
{"smiles": "CCCCCCCCOCCCN", "activity change, negative = cytotoxicity": "-26.3%"}
{"smiles": "S=c1[nH][nH]c(=S)s1", "activity change, negative = cytotoxicity": "0.705%"}
{"smiles": "CC(C)(O)C(=O)O", "activity change, negative = cytotoxicity": "1.4%"}
{"smiles": "CC(C(=O)O)c1ccc(/C=C2\\CCCCC2=O)cc1", "note": "(stereo unspecified)", "activity change, negative = cytotoxicity": "9.91% [at 42.5 µM]"}
{"smiles": "CC1=CC(=C(c2ccc(N)cc2)c2ccc(N)cc2)C=CC1=N", "activity change, negative = cytotoxicity": "5.81% [at 8.39 µM]"}
{"smiles": "Cc1c(Cl)cccc1[N+](=O)[O-]", "activity change, negative = cytotoxicity": "0.29%"}
{"smiles": "O=C(O)c1ccc(O)c(O)c1", "activity change, negative = cytotoxicity": "15.4%"}
{"smiles": "CC(C)NC(=O)c1ccccc1N", "activity change, negative = cytotoxicity": "4.62%"}
{"smiles": "CC(=O)c1cccnc1", "activity change, negative = cytotoxicity": "2.48%"}
{"smiles": "CC(C)C/C=C(\\C=O)c1ccccc1", "activity change, negative = cytotoxicity": "21.2%"}
{"smiles": "CC(=O)c1ccc(Cl)c(Cl)c1Cl", "activity change, negative = cytotoxicity": "-6.14%"}
{"smiles": "[O-][n+]1ccc(Cl)cc1", "activity change, negative = cytotoxicity": "12.9%"}
{"smiles": "O=C(O)c1cccc(C(=O)O)c1C(=O)O", "activity change, negative = cytotoxicity": "-26.9%"}
{"smiles": "C[C@H](CN1CCCC1)C(=O)c1ccc(C(F)(F)F)cc1", "activity change, negative = cytotoxicity": "-11.5% [at 42.5 µM]"}
{"smiles": "CCc1cnc(C(=O)O)c(C(=O)O)c1", "activity change, negative = cytotoxicity": "-0.602%"}
{"smiles": "NC(=O)c1ccccc1C(N)=O", "activity change, negative = cytotoxicity": "-27.1%"}
{"smiles": "Cc1cccc(C)c1NC(=O)CN1CCCC1", "activity change, negative = cytotoxicity": "4.32% [at 42.5 µM]"}
{"smiles": "O=C(NC1CCN(CCc2c[nH]c3ccccc23)CC1)c1ccccc1", "activity change, negative = cytotoxicity": "-0.384% [at 42.5 µM]"}
{"smiles": "O=C(O)c1ccc2cc(O)ccc2c1", "activity change, negative = cytotoxicity": "-11.8%"}
{"smiles": "CCC(CC)C(=O)O", "activity change, negative = cytotoxicity": "1.2%"}
{"smiles": "SCCOCCOCCS", "activity change, negative = cytotoxicity": "-0.929%"}
{"smiles": "Oc1ccc(CCNCCCCCCNCCc2ccccc2)cc1O", "activity change, negative = cytotoxicity": "-8.94% [at 42.5 µM]"}
{"smiles": "C=CC(C)(O)CC/C=C(/C)CCC=C(C)C", "note": "(stereo unspecified)", "activity change, negative = cytotoxicity": "-6.2%"}
{"smiles": "CCN(CC)CC(=O)OCC(=O)[C@@]1(O)CC[C@H]2[C@@H]3CCC4=CC(=O)CC[C@]4(C)[C@H]3[C@@H](O)C[C@@]21C", "activity change, negative = cytotoxicity": "-14% [at 42.5 µM]"}
